HCV inhibitor – HCV inhibition; Huh7.5.1 HCVcc-Cre infection, luciferase reporter, 44 h; Potency, µM (series often up to 41.8 µM), for inactives: at the top dose activity change, negative = inhibition, usual class: inhibitors; actives 3.4% (n = 340,000); AID 651820; further: potency means the concentration at half of the fitted maximal effect; on the % scale 0 is the no-effect control and ±100 the full control effect
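HCVcc-Cre virus at an moi near 0.5 was added right after compound to cells cultured 4 h from seeding (1,000 cells/well). Luciferase activity was determined 44 h later, 15 min after substrate addition at RT.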
Pf growth 48h – P. falciparum growth inhibition at 48 hours (one generation). Potency, µM (top dose mostly 28.7 µM), without a hit: at the top dose activity change, negative = inhibition, actives largely listed as inhibitors. actives 5.9% (n = 310,000). AID 504832. P. falciparum luciferase growth in erythrocytes, 48 h; further: potency means the concentration at half of the fitted maximal effect; on the % scale 0 is the no-effect control and ±100 the full control effect
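First compound was added to culture medium, then infected red cells at 0.1% parasitemia and 2% hematocrit (final). After incubation at 37 C under 5% CO2, luciferase detection reagent was dispensed and light output recorded.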
Shiga toxin inh – blocks Shiga toxin action in Vero cells. inhibition, % at 38.7 µM. Vero cells, Shiga toxin protein synthesis inhibition reporter. actives 9.2% (n = 290,000); in the data active means inhibition mostly above about 28%, no sharp cut-off; inactive means mostly below about 43%; further: 0% is about no effect
Pf growth 96h – P. falciparum growth inhibition at 96 hours; P. falciparum luciferase reporter growth, 96 h; actives 6.9% (n = 320,000); Potency, µM (series often up to 28.7 µM), without a hit: at the highest dose activity change, negative = inhibition, usual class: inhibitors; further: potency means the concentration at half of the fitted maximal effect; on the % scale 0 is the no-effect control and ±100 the full control effect
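Readout is luminescence from an integrated firefly luciferase in P. falciparum. Red cells, 2% hematocrit and 0.05% parasitemia final, were cultured with compound through two parasite generations (96 hours) at 37 C, 5% CO2.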
AMA1 RON2 block – inhibitors of Plasmodium falciparum AMA1-RON2 interaction | actives 0.2% (n = 360,000) | AlphaScreen AMA1-biotinylated RON2 peptide binding | Potency, µM (doses to about 58.2 µM), for the others: top-dose activity change, negative = inhibition, most hits filed as inhibitors;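 further: potency means the concentration at half of the fitted maximal effect; 0% = vehicle wells and -100% = peptide control; nearly all actives have a fitted effect of over 45% in size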
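AMA1 (3D7) with his tag at 25 nM final met compounds first, then biotinylated RON2 peptide at 25 nM; detection used donor plus acceptor beads, 10 µg/mL apiece, read by AlphaScreen after 30 min at room temperature.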
CHX counter – counter-screen hit for Shiga toxin inhibitors, cycloheximide; cell reporter, cycloheximide protein synthesis inhibition counterscreen; max response, %; actives 12% (n = 300,000); in the data active means max response mostly above about 13%, no sharp cut-off; inactive means mostly below about 14%; further: read at 38.3 µM for the half of the compounds with a filed dose; 0% is about no effect
Active calls of the source: *; ? = inconclusive; . = not tested or not shown; + = active, no number; [ ] = another dose, or the depositor's remark. This is a sample that favours compounds with a hit; in the whole collection about 21% have one here. Unless noted, the call rests on the fitted dose curve; in most records, active means well fitted curve in the direction sought with a large enough effect; inconclusive means small, poorly fitted or top-dose-only effect, or another doubt; inactive means no such curve, though single readings can be large; an effect the other way counts as inactive or inconclusive.

SMILES	HCV inhibitor	Pf growth 48h	Shiga toxin inh	Pf growth 96h	AMA1 RON2 block	CHX counter
CS(=O)(=O)N1CCN(C(=O)c2ccc(Cl)s2)CC1	10%	0%	-12	11%	16%	-3
O=C(OCC(=O)N(CCc1ccccc1)Cc1ccccc1)c1ccc(F)c(S(=O)(=O)N2CCOCC2)c1	-20%	.	.	.	0%	.
CCn1cc(C(=O)N[C@@H](CCSC)C(=O)NCCN2CCOCC2)c(=O)c2cc3c(cc21)OCO3	12%	-28%	-1	-11%	52%	-1
Cn1cc(C(=O)NC2CCCCC2)c(=O)c2cc(S(=O)(=O)N3CCOCC3)ccc21	13%	?	-2	?	-5%	1
CC(=O)c1ccc(CC2SC(N)=NC2=O)cc1 (stereo not drawn)	6%	-7%	.	-14%	14%	6
Cc1ccc(C)c(N2CCN(C(=O)c3ccc(CSc4nc5ccncc5[nH]4)cc3)CC2)c1	?	?	-9	-30%	-26%	1
Cn1cnc(S(=O)(=O)N2CCCCC2c2cc(C(=O)Nc3ccc(F)c(Cl)c3)no2)c1 (stereo not drawn)	.	.	.	.	0%	.
CC(C)C[C@@H](CN1CCC[C@@H]1CN1C(=S)NC[C@@H]1Cc1ccc(O)cc1)N1C[C@H](Cc2ccc(O)cc2)N(CC2CCCCC2)C1=S	.	.	.	.	17%	.
CC(=O)Nc1ccc(-n2cc(-c3ccccc3)[nH]c2=S)cc1	-1%	-12%	6	6%	83%	5
O=c1[nH]c2ccccc2nc1/C=C/c1ccc(Cl)cc1	19%	239%	69*	36%	4%	37*
CCOC(=O)c1cccc(NC(=O)c2cc3ccccc3o2)c1	-29%	108%	57*	0%	0%	49*
Cc1ccc(-c2nc3c(Cl)cc(C(F)(F)F)cn3c2Cc2cccc(F)c2)cc1	.	.	.	.	-1%	.
Cc1ccc(CNC(=O)Nc2cccc(C)c2)cc1	-13%	140%	75*	-12%	12%	37*
CCOC(=O)C1CCN(C(=O)c2ccc3nc(-c4ccc(OC)cc4)c(-c4ccc(OC)cc4)nc3c2)CC1	25µM*	8.3µM*	-13	8%	15%	-3
CCCN1C=CC(=C2C(=O)c3ccccc3C2=O)C=C1	-6%	-94%	-26	6%	-4%	-11
O=C(NC1CCCCC1)C(c1ccncc1)N(Cc1ccc(F)cc1)C(=O)c1ccccn1 (stereo not drawn)	0%	-15%	16	-15%	10%	4
Cc1ccc(-c2nnc(NC(=O)c3c(F)cccc3Cl)s2)cc1	9%	37%	10	139%	23%	-3
Cc1ccc(C(=O)N=c2sccn2C)cc1S(=O)(=O)N1CCOCC1	-15%	71%	.	-21%	-7%	.
COc1ccccc1Nc1ncnc2c1c(C)c(C)n2CCCN(C)C	4µM*	0%	-2	0%	-8%	2
Cc1ccccc1-c1ncc(CN2CCN(C3CCCC3)C(CCO)C2)cn1 (stereo not drawn)	4%	-4%	39	2%	4%	7
O=C(COC(=O)Cc1ccccc1F)Nc1cccc(S(=O)(=O)NC2=NCCCCC2)c1	-6%	-10%	-17	23%	0%	8
CCOc1ccc(N(CC(=O)NCc2ccc(Cl)cc2)S(=O)(=O)c2c(C)noc2C)cc1	11%	-26%	-2	-3%	3%	2
CC(C)N(Cc1ccc(F)cc1)C(=O)c1cc2ccccc2oc1=O	.	7%	55*	0%	.	43*
C/C(=N\NC(=O)c1c(Br)c(C)nn1C)c1ccc(NC(=O)c2ccoc2C)cc1	?	17%	40*	-10%	-3%	44*
CN(C)CCC(=O)c1cccc(Br)c1	1%	0%	8	-5%[5.75 µM]	-1%	11
SMILES	HCV inhibitor	Pf growth 48h	Shiga toxin inh	Pf growth 96h	AMA1 RON2 block	CHX counter
Nc1ccccc1C(=O)OCC(=O)c1ccc2c(c1)OCCO2	-29%	168%	74*	177%	8%	31*
COc1ccccc1N1CCN(CCCCNC(=O)c2ccc3ccccc3c2)CC1	?	?	.	4.1µM*	-13%	.
CCc1ccc(NC(=O)C2(c3ccccc3)CC2(Cl)Cl)cc1 (stereo not drawn)	?	?	-6	3.3µM*	8%	-4
O=C(CSc1ccccc1)NCc1ccccc1	6%	83%	.	?	2%	18*
Cc1cc(-c2csc(N)n2)c(C)n1-c1ccc(Cl)c(Cl)c1	?	4%	-11	-27%	-1%	-3
CN(C)S(=O)(=O)Nc1ccc(Oc2ccccc2)cc1	-10%	11%	-25	.	-2%	-1
Cc1ccc(SCCc2ccc(C)nc2)cc1	28%	42%	+	-22%	23%	22*
O=C(Nc1ccccc1Cl)c1cc(=O)c2ccccc2o1	-8%	103%	.	12µM*	10%	30*
CCN1C(=O)[C@@H]2[C@@H](c3ccc(-c4ccc5c(c4)OCO5)c(OC)c3)N3CCCC[C@@]3(C(=O)OC)[C@@H]2C1=O	0%	4.7µM*	.	12µM*	-6%	.
COc1ccc2sc(-c3ccc(SC)cc3)c(/C=C/c3ccc(OC)c(OC)c3)c2c1	13%	.	.	.	-1%	.
CCN(CC)CCNC(=O)CCCCn1c(=S)[nH]c2c([nH]c3ccc(OC)cc32)c1=O	15%	9.3µM*	18	?	8%	-3
CO/N=C(\Cn1ncc(N2CCCC2)c(Br)c1=O)c1ccc(Cl)cc1	?	?	-9	.	5%	-1
CCCCN(C)c1c(C)nc2ccc(C(=O)Nc3ccc(OC)c(OC)c3)cn12	.	.	.	.	-13%	.
Cc1cc(C)cc(Oc2coc3cc(OC(=O)c4cccs4)ccc3c2=O)c1	23%	0%	11	5%	0%	6
COc1cccc(/C=N/N2CCN(Cc3ccccc3)CC2)c1O	3%	10%	28	7.4µM*	?	24*
Oc1cccc2c(NC(=S)Nc3ccc(OC(F)F)cc3)cccc12	-15%	2%	88*	?	18%	74*
COc1cccc(CN(Cc2ccccc2F)S(=O)(=O)c2ccc(S(=O)(=O)NCc3ccccc3)cc2)c1	14%	?	-13	?	1%	-2
COc1ccc(C2CC3(CC(C)(C)NC(=S)N3)Oc3cc(O)cc(C)c32)cc1 (stereo not drawn)	?	?	1	4.1µM*	51%	-2
CCc1ccc2oc(-c3cc(N)ccc3O)nc2c1	?	-15%	15	?	82%	18*
CCn1nc(C)c(/C=N/NC(=O)Cn2nc(C)cc2C)c1C	1%	5%	31	10%	10%	4
O=[N+]([O-])c1cc(-c2ccc(/C=N/n3cnnc3)o2)ccc1Cl	-14%	2%	-12	?	-4%	-1
CS(=O)(=O)c1cccc(C(=O)OCC(=O)c2ccc3c(c2)OCCO3)c1	6%	6%	.	-4%	17%	.
N#Cc1c(NC(=O)c2cnccn2)sc2c1CCCC2	?	175%	75*	73%	40%	66*
O=C(Nc1ccc(Nc2ccccc2)cc1)c1ccco1	?	?	139*	.	1%	49*
COC(=O)C1=C(C)N(Cc2ccccc2)C(=NCc2cccc(C(F)(F)F)c2)N[C@H]1c1cccc(F)c1	?	6.6µM*	-17	?	11%	-12
